# Source: PubChem BioAssay (NCI)
# The panel holds about 79,000 compounds, 15% with a hit somewhere; the sample as a whole holds those more often. The source made the active and inactive calls. No stated cut-off is given here; in the data, active means growth inhibition above about 70%; inactive means the rest.
# Experiment: NCI Yeast Anticancer Drug Screen. Data for the rad50 strain (AID 155);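 further: 0% = growth of vehicle-only cultures of the same strain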
# Details: S. cerevisiae rad50 strain growth inhibition; at 50.0 µM; stronger effect = higher value
# Experimental: Growth inhibition of yeast strains with defined genetic alterations is measured as a screen for potential anti-cancer activity. Selected strains with alterations in DNA damage repair or cell cycle control were exposed to compounds and growth inhibition was measured relative to vehicle treated controls. The strain used in this assay is rad50
row,Compound,growth inhibition
1,CC(=O)C1C(=O)C(=O)N(c2ccc(S(N)(=O)=O)cc2)C1=O (stereo not given),-37.3% (inactive)
2,O=C1Oc2ccccc2C(=O)C1=Ic1ccccc1,31.3% (inactive)
3,CSCCC(NC(c1ccccc1)c1ccccc1)[P+](=O)O (stereo not given),-53.4% (inactive)
4,COc1ccc(CSC(=S)Nc2ccc(C)c(Cl)c2)cc1,26% (inactive)
5,CCC1=C(C(C)=O)[C@@H]2CCCCC(C(=O)OC)[C@@H]2C1=O (stereo not given in full),-38.7% (inactive)
6,COC(=O)c1ccc(N=NN(C)COC(C)=O)cc1,27.4% (inactive)
7,CC1CN1C(=O)Nc1cccc2c(NC(=O)N3CC3C)cccc12 (stereo not given),-21.9% (inactive)
8,O=C(CCCCCCCCC(=O)c1ccc2ccccc2c1O)c1ccc2ccccc2c1O,-24.4% (inactive)
9,O=[N+]([O-])C(/C=C(\Cl)[N+](=O)[O-])=C(N1CCCCC1)N1CCCCC1,10.8% (inactive)
10,CC=C(c1ccccc1)c1ccccc1,-34% (inactive)
11,O=C(NN1C(=O)C(Cl)C1c1ccccc1O)c1ccccc1O (stereo not given),-5.85% (inactive)
12,O=S1(=O)CCCCc2ccccc21,7.35% (inactive)
13,O=C(NC(=S)Nc1ccc(Cl)c(Cl)c1)c1cccc([N+](=O)[O-])c1,-6.45% (inactive)
14,COc1c(C(=O)O)[nH]c(=O)[nH]c1=O,4.85% (inactive)
15,Nc1nc(NC(=O)C2=NS(=O)(=O)c3cc(S(N)(=O)=O)c(Cl)cc3N2)n[nH]1,-8.9% (inactive)
16,O=C(c1ccc(Cl)cc1)N(C(=S)N1CCN(c2ccccc2)CC1)C1CCCCC1,7.95% (inactive)
17,NC(=S)N/N=c1\cc(C(=O)Nc2ccc([N+](=O)[O-])cc2[N+](=O)[O-])oc2ccccc12,19.1% (inactive)
18,C/C(=N/O)c1ccc(C(F)(F)F)cc1,-5.25% (inactive)
19,O=C(O)C1c2ccccc2-c2ccccc21,52.4% (inactive)
20,COc1ccccc1OCC(O)CNc1ccc(Cl)cc1C(=O)c1ccccc1 (stereo not given),3.25% (inactive)

row,Compound,growth inhibition
1,Clc1cccc(-c2sc(-c3ccsc3)cc2Cc2ccsc2)c1,-21.2% (inactive)
2,COC(=O)CC1(C(=O)OC)Oc2ccc(Br)cc2C(=O)N1c1ccc(Br)cc1Cl (stereo not given),26.9% (inactive)
3,O=C1NC2Cc3ccccc3C(C2)O1 (stereo not given),2.8% (inactive)
4,Clc1ccc(C(Cl)(c2ccc(Cl)cc2)C(Cl)(Cl)Cl)cc1,-14.1% (inactive)
5,CN(C)c1ccc(C=C2C(=O)CC(C)(C)CC2=O)cc1,12.5% (inactive)
6,Cc1cc(C(N)=O)c(C(N)=O)c(Cl)n1,2.35% (inactive)
7,Cn1cnc([N+](=O)[O-])c1Sc1ccccc1C(=O)O,-2.7% (inactive)
8,CCOC(=N)c1cn(C2OC(CO)C(O)C2O)c2nc[nH]c(=O)c12 (stereo not given),3.35% (inactive)
9,O=C(c1ccccc1)c1nc2ccc(Cl)cc2cc1C(Br)Br,17.9% (inactive)
10,O=c1oc2ccccc2cc1F,16.4% (inactive)
11,CO/C(N)=C(\C#N)N=Cc1cccs1,3.95% (inactive)
12,CCN(CC)CCN(CCN(CC)CC)c1ccc2ccccc2c1,18.9% (inactive)
13,c1ccc2c(c1)N=C(c1cccc3ccccc13)CC(c1cccc3ccccc13)S2 (stereo not given),-28% (inactive)
14,Nc1ccccc1C(=O)N/N=C/c1cccnc1,11.1% (inactive)
15,Clc1ccc(CSc2cnnc(Cl)c2SCc2ccc(Cl)cc2)cc1,8.1% (inactive)
16,C=Cc1ccc(OC2OC(CO)C(OC3OC(CO)C(O)C(O)C3O)C(O)C2O)cc1 (stereo not given),14.7% (inactive)
17,N#C[C@H](c1nc2ccccc2s1)c1nc2ccccc2nc1Cl,4.95% (inactive)
18,CCC[N+]1([O-])CCOCC1,-8.2% (inactive)
19,CCCCC1CCC(C(=O)O)=NC1 (stereo not given),5.65% (inactive)
20,O=C(O)c1cccnc1-c1ccccc1,-3.95% (inactive)
